This is part of a sample that, as a whole, favours compounds with a hit. Of some 83,000 tested, about 20% had one in any assay.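 Interpretation: 100, growth as untreated; towards 0, rising growth inhibition; 0, no net growth; 0 to -100, cell death. Compounds scoring below 10 were considered active.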 A number with no mark means an inactive call. Activity calls are given as the source filed them.
Key:
Test in all cases: NCI-60 one-dose screen, 48 h (100 = growth as untreated, 0 = no growth, -100 = all killed)
Conditions in all cases: 10 µM
SR leukemia = system: SR leukemia
RPMI-8226 leukemia = system: RPMI-8226 leukemia
OVCAR-8 ovarian = system: OVCAR-8 ovarian
OVCAR-5 ovarian = system: OVCAR-5 ovarian
OVCAR-4 ovarian = system: OVCAR-4 ovarian
SK-OV-3 ovarian = system: SK-OV-3 ovarian
OVCAR-3 ovarian = system: OVCAR-3 ovarian
HS 578T breast = system: HS 578T breast
NCI/ADR-RES ovarian = system: NCI/ADR-RES ovarian
T-47D breast = system: T-47D breast
BT-549 breast = system: BT-549 breast
MDA-MB-435 melanoma = system: MDA-MB-435 melanoma
SW-620 colon = system: SW-620 colon
MCF7 breast = system: MCF7 breast
HCT-116 colon = system: HCT-116 colon
HCC-2998 colon = system: HCC-2998 colon
KM12 colon = system: KM12 colon
IGROV1 ovarian = system: IGROV1 ovarian

SMILES	growth (SR leukemia)	growth (RPMI-8226 leukemia)	growth (OVCAR-8 ovarian)	growth (OVCAR-5 ovarian)	growth (OVCAR-4 ovarian)	growth (SK-OV-3 ovarian)	growth (OVCAR-3 ovarian)	growth (HS 578T breast)	growth (NCI/ADR-RES ovarian)	growth (T-47D breast)	growth (BT-549 breast)	growth (MDA-MB-435 melanoma)	growth (SW-620 colon)	growth (MCF7 breast)	growth (HCT-116 colon)	growth (HCC-2998 colon)	growth (KM12 colon)	growth (IGROV1 ovarian)
COc1cc(N)c2ncccc2c1SC	90.4%	100%	98.4%	101%	105%	108%	105%	92.5%	99.1%	93.1%	102%	110%	104%	104%	99.3%	102%	102%	
CN(C)CCCOc1cccc(NC2=C(Cl)C(=O)C(Nc3cccc(OCCCN(C)C)c3)=C(Cl)C2=O)c1	-9.52% (active)	-47.5% (active)	-80.1% (active)	-47.9% (active)	-98.8% (active)	98.2%	-96% (active)	-2.49% (active)		-44% (active)		-65.5% (active)	-61.2% (active)	-38.3% (active)	-88.7% (active)	14%	13.9%	-67.4% (active)
COc1cc2c(cc1OC)C(C(CCCCCC(CCC(C)C)C1NCCc3cc(OC)c(OC)cc31)CCC(C)C)NCC2 (stereo unspecified)	12.1%	-57.1% (active)	-89.3% (active)	-100% (active)	-100% (active)	-99.5% (active)	-99.9% (active)	-41% (active)	-95.9% (active)	-85.2% (active)			-83.8% (active)	-92.7% (active)	-100% (active)	-94.2% (active)	-97% (active)	
CSc1nc2c(c(=O)n1C)CN(Cc1ccccc1)C(=O)CN2	-9.52% (active)	109%	106%	94.4%	91%		98.6%	101%	85.5%	95%		60%	95.7%	89.6%	92.6%	85.4%	85.7%	97.6%
COc1cc(-c2nn(-c3cccc(NC(=O)NCCNS(=O)(=O)c4ccc(Cl)cc4)c3)cc2-c2ccncc2)ccc1Cl	1.18% (active)	-2.02% (active)	8.88% (active)	27.9%	33.3%		2.8% (active)	18.8%	71%	23.8%	-11.6% (active)	2.25% (active)	18.9%	4.85% (active)	0.871% (active)	-9.49% (active)	7.63% (active)	25.2%
C=C(NC(=O)C(=C)NC(=O)c1csc(C2=NC3c4csc(n4)C4NC(=O)c5csc(n5)C(C(C)(O)C(C)O)NC(=O)C5CSC(=N5)C(=CC)NC(=O)C(C(C)O)NC(=O)c5csc(n5)C3(CC2)NC(=O)C(C)NC(=O)C(=C)NC(=O)C(C)NC(=O)C(C(C)CC)NC2C=Cc3c(C(C)O)cc(nc3C2O)C(=O)OC4C)n1)C(N)=O (stereo unspecified)	-7.28% (active)	10.1%	20.4%	34%	33.1%		34%	42.5%		40.4%	0.0683% (active)	4.84% (active)	1.83% (active)	16.7%	-70.9% (active)	79.3%	28.3%	64.6%
C=CCN(CC=C)C(=O)[C@H](CC)[C@@H]1CC[C@@H](C)[C@@H]([C@H](C)[C@@H](O)[C@@H](C)C(=O)[C@H](CC)C2O[C@]3(C=CC(=O)[C@]4(CC[C@@](C)([C@H]5CC[C@](O)(CC)[C@H](C)O5)O4)O3)[C@H](C)C[C@@H]2C)O1 (stereo partly specified)	49.1%	-23% (active)	32.4%	32.8%	42.7%		29.8%	33.9%		18.2%	54.8%	40.7%	24.8%	8.84% (active)	13.9%	26.5%	48.8%	43.5%
NS(=O)(=O)Oc1ccc(NC(=O)C2CCCCCC2)cc1	98.5%	102%	98.8%	98.4%	107%		102%	108%	103%	90.7%	104%	106%		97.7%	105%	101%	101%	103%
COc1cc2cc(Oc3ccc(NC(=O)c4ccc(Cl)c(C(F)(F)F)c4)cc3)c(C)nc2cc1OC	37.1%	9.15% (active)	27.7%	51.3%	42.4%		0% (active)	41.6%	14.1%	82.8%	20.8%	25.7%	34.2%	24.8%	8.43% (active)	41.3%	19.7%	20.6%
O=c1[nH]c(=O)n(C2C[C@H](O)[C@@H](CO)O2)cc1C(F)(F)F (stereo partly specified)	91.9%	97.5%	103%	103%	114%		117%	124%	102%	95.3%	105%	102%	114%	102%	106%	108%	115%	120%
CCCN1CN2C(=O)N3CN(CCC)CN4C(=S)N(C1)C2C34 (stereo unspecified)	79.3%	105%	108%	95.2%	103%		103%	113%	103%	90%	89.5%	106%	108%	87.7%	82.9%	106%	101%	99.3%
O=C1/C=C/[C@@H](O)[C@@H]2C[C@@H](O)C[C@H]2/C=C/CCC[C@@H](C(F)(F)F)O1	102%	97.7%	83.2%	107%	75.3%		69.8%	74.2%	92.5%	82.3%	123%	93.5%		67.1%	109%	107%	99.3%	105%
CC(=O)[C@@]12O[C@](C)(c3ccccc3)O[C@@H]1CC1C3CCC4=CC(=O)CC[C@]4(C)C3CC[C@@]12C (stereo partly specified)	32.1%	47.6%	82.4%	88.5%	44%		54.3%	86.2%	60.4%	74.3%	79.7%	77.8%	83.3%	59%	48.2%	79.3%	70.8%	70.7%
CCOC(=O)C1=CSC2=NC3=C(CCC/C3=C\c3cc(OC)c(OC)c(OC)c3)C(c3cc(OC)c(OC)c(OC)c3)N12 (stereo unspecified)	31.2%	22.4%	13.5%	75.7%	72.3%		57.1%	46.8%	3.63% (active)	88.9%		21%	44.9%	29.9%	19.2%	75.1%	-21.8% (active)	89.7%
COC(=O)c1c[nH]c2cc(OC(C)C)c(OC(C)C)cc2c1=O	97%	96.9%	58.8%	106%	109%		113%		101%	103%	112%	106%	105%	84.8%	102%	104%	106%	139%
CC(C)(C)c1ccc(S(=O)(=O)Oc2ccc(NC(=O)C3CCCCC3)cc2)cc1	42.6%	13.6%	51%	85.1%	47.5%		40.7%	81.4%	29.8%	0.897% (active)	51.8%	59.6%	51.9%	19.8%	30.8%	51.8%		76.3%

Reference: PubChem BioAssay (NCI)
